# Laboratory results as given in PubChem BioAssay.
# Records with an inconclusive call do not appear. The source made the active and inactive calls.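 How the source made its calls, unless noted: active means GFP signal, as percent of the solvent control, above the screen mean plus 3 SD, about 149; inconclusive means no reading because the compound's own fluorescence upset strain identification; inactive means the rest.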
# Key:
# [1] = yeast TOR pathway RPL19A-GFP modulators, primary screen, cell-based, S. cerevisiae, multiplex flow cytometry (AID 1862; in the data active means percent of DMSO control GFP below about 86%;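 further: lower values mimic rapamycin by blocking the RPL19A rise seen in DMSO cells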); settings: S. cerevisiae RPL19A-GFP strain, flow cytometry fluorescence, 3 h; at 10 µM; stronger effect = lower value
# [2] = modulators of MEP2-GFP levels in yeast, primary screen, S. cerevisiae, multiplex flow cytometry (AID 1867;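 active means GFP response, as percent of the DMSO control, above the screen-wide mean plus 3 SD, about 139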;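 further: median GFP channel fluorescence of barcode-gated MEP2-GFP cells measured by flow cytometry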); settings: S. cerevisiae MEP2-GFP strain, 3 h, at 10 µM, stronger effect = higher value, 100% means same as DMSO wells
# [3] = modulators of CIT2-GFP expression in yeast, primary screen, S. cerevisiae, GFP fusion, multiplex flow cytometry (AID 1870;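 active means percent response above a set limit, the screen-wide mean plus 3 SD, cut at about 130% in these data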;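 further: barcoded CIT2-GFP strain pooled with four other GFP strains with rapamycin as positive control; median GFP fluorescence per well over plate mean of DMSO wells so 100% = DMSO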); settings: 3 h, at 10 µM, stronger effect = higher value
# [4] = modulators of LAP4-GFP expression in yeast, primary screen, S. cerevisiae, multiplex flow cytometry (AID 1873); settings: 3 h, at 10 µM, stronger effect = higher value
# [5] = modulators of AGP1-GFP expression in yeast TOR pathway, primary screen, cell-based, multiplex flow cytometry, S. cerevisiae (AID 1887;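 active means GFP signal above the screen-wide mean plus 3 SD, that is over about 124.5% of the solvent control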;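 further: AGP1-GFP fusion strain of S. cerevisiae within a five-strain barcoded multiplex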); settings: 3 h, at 10 µM, stronger effect = higher value
# [6] = inhibitors of CD8+ T cell-vesicle binding, pilot screen, LFA-1/ICAM-1 modulator project, MLPCN validation set, flow cytometry (AID 2523;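 active means response below a set limit, under 55% cells CD8-positive and vesicle-bound, and CD8 cells' 90th-percentile brightness under 279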;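 on vesicle binding response: mean PE anti-B7-1 fluorescence of CD8+ cells relative to row control; 100% = QL9-loaded vesicles with DMSO vehicle in the same plate row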); settings: 2C mouse CD8+ T cells, at 7 µM, stronger effect = lower value; double positive events: measured here: CD8+/vesicle+ event percentage
# [7] = target: Integrin beta-1 (Homo sapiens) + Integrin alpha-4 (Homo sapiens) (UniProt P13612+P05556); test: inhibition of HUTS-21 binding to VLA-4, pilot screen, VLA-4 allosteric modulator project, U937 cells, HUTS-21 mAb, flow cytometry, validation set (AID 2674;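 active means inhibition above 50%, about 3 SD of the validation set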;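 further: antibody binding induced by the VLA-4 ligand LDV present at three times its Kd; 0% = LDV ligand with antibody and no compound and 100% = antibody without LDV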); settings: HUTS-21 LIBS mAb binding, at 6.7 µM, stronger effect = higher value, binding induced by LDV ligand
# [8] = superoxide lowering in aged yeast cells, pilot screen, validation compound set (AID 2706;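 active means superoxide response below 65% of plate, a cut near 3 SD across the whole screen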;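 further: yeast exposed to compound for one week at 30 degrees C before staining; 100% = mean of all compound wells on the same plate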); settings: S. cerevisiae aging, superoxide DHE fluorescence; at 10 µM; stronger effect = lower value
# [9] = target: Beta-adrenergic receptor kinase 1 (Homo sapiens) (UniProt P25098); test: GRK2 binders displacing RNA aptamer, biochemical, validation, human GRK2, bead flow cytometry (AID 488806;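 active means aptamer binding inhibition above 30%, about 3 SD of noise from non-fluorescent compounds; inactive means inhibition at or below 30%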); settings: bead-bound GRK2, FAM-aptamer displacement, at 10 µM, stronger effect = higher value
# [10] = target: Beta-2 adrenergic receptor (Homo sapiens) (UniProt P07550); test: beta2AR agonists driving receptor internalization, pilot screen, cell-based, FAP fluorogen, flow cytometry, validation set (AID 504459;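 active means percent response above 42, roughly 3 SD of non-fluorescent test compounds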;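 further: agonist-driven loss of surface beta2AR via internalization measured by FAP dye flow cytometry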); settings: Am2.2-beta2AR cells, FAP surface receptor flow cytometry; at 10 µM; stronger effect = higher value
# [11] = target: AP-2 complex subunit beta (Homo sapiens) (UniProt P63010); test: inhibitors of arrestin peptide binding to AP2, pilot screen, biochemical, validation set, GST-AP2 beads, flow cytometry (AID 504541;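 active means inhibition above 54%, about 3 SD of non-fluorescent compounds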;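 further: AP2 carries R879A mutation and is captured from E. coli lysate; bead-bound FITC arrestin peptide fluorescence measuring arrestin peptide binding to AP2; 0% = DMSO wells and 100% = excess unlabeled arrestin peptide control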); settings: FITC arrestin peptide, at 10 µM, stronger effect = higher value, AP2 beta2 appendage fragment, R879A mutant
# [12] = yeast V-ATPase proton transport modulators, S. cerevisiae, pHLuorin, HTS validation (AID 504600; in the data active means response above about 15%;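 further: plate controls were DMSO for no effect and reference compound for full effect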); settings: S. cerevisiae pHLuorin cytosolic pH, at 10 µM, stronger effect = higher value
# [13] = test system: anti-desmoglein-3 scFv antibody binding to human DSG3; test: inhibitors of anti-DSG3 scFv binding to DSG3, pilot screen, biochemical, validation compound set, bead-based, flow cytometry (AID 588368;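 active means binding below the plate cutoff, the plate median minus 3 SD, with a reading above zero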;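 further: signal is the median channel fluorescence of bead-bound GFP antibody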); settings: Protein G beads, DSG3-Fc, scFv-GFP binding, at 10 µM, stronger effect = lower value
# [14] = inhibitors of fungal efflux pumps CDR1, CDR2, MDR1, pilot screen, validation compound set, multiplex, phenotypic (AID 588506;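 active means efflux inhibition above 0.42, the validation set average plus 4 SD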;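 further: Nile Red retained in cells so higher fluorescence means more efflux inhibition; 0 = negative control wells and 1 = enniatin B 25 µM full block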); settings: S. cerevisiae pump-expressing triplex, Nile Red efflux flow cytometry; at 10 µM; stronger effect = higher value; the pumps come from Candida albicans
# [15] = target: ATP-binding cassette sub-family B member 6 (Homo sapiens) (UniProt Q9NP58); test: ABCB6 transporter inhibitors, pilot screen, K562-ABCB6 cells, flow cytometry, validation set (AID 588550;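 active means inhibition above the screen-wide mean plus 3 SD, about 51%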;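 further: 0% = DMSO wells and 100% = benzethonium chloride 70 µM positive control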); settings: K562-ABCB6 porphyrin accumulation, 1 h, at 10 µM, stronger effect = higher value
# [16] = promoters of myeloid differentiation in arrested cells, primary screen, cell-based, GFP/MAC1 double positive, flow cytometry, validation set (AID 588685;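 active means differentiation response of at least 50%, scaled between solvent and reference control, from cells with both markers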;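 further: compound exposure lasts four days before antibody staining and flow analysis; 0% = DMSO wells and 100% = 5 µM fulvestrant positive control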); settings: ER-HoxA9 marrow cells, stronger effect = higher value, normalized: vehicle 0, fulvestrant 100
# Beta-2 adrenergic receptor (Homo sapiens), sequence (P07550 whole entry, looked up): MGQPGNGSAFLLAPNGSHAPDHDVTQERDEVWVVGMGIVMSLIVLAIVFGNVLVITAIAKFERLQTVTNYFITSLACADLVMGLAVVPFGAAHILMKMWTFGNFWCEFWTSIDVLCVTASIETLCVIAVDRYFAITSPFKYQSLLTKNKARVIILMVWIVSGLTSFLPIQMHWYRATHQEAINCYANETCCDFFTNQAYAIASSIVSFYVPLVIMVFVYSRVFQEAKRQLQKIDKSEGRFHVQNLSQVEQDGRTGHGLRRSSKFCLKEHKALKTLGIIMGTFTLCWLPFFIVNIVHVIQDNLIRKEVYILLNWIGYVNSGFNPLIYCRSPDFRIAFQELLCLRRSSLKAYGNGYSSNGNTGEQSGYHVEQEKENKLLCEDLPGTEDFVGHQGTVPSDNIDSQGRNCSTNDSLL
# Beta-adrenergic receptor kinase 1 (Homo sapiens), sequence (P25098 whole entry, looked up): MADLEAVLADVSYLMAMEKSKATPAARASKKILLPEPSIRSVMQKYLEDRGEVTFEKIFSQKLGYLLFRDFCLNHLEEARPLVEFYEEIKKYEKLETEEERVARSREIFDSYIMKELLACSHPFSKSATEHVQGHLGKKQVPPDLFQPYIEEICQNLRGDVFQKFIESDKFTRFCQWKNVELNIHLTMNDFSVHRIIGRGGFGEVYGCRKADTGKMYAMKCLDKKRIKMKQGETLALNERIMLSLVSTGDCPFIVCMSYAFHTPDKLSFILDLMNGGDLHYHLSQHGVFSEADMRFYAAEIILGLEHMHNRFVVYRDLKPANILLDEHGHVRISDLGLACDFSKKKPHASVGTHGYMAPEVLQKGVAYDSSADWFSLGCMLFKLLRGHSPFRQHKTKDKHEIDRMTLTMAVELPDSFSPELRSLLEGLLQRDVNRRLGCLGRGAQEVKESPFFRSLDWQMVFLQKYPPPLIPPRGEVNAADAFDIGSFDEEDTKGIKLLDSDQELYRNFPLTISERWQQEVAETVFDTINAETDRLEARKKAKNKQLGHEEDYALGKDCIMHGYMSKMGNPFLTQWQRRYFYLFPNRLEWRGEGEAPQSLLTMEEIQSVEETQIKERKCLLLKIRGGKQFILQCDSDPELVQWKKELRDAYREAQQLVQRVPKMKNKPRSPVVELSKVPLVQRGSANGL
# ATP-binding cassette sub-family B member 6 (Homo sapiens), sequence (Q9NP58 whole entry, looked up): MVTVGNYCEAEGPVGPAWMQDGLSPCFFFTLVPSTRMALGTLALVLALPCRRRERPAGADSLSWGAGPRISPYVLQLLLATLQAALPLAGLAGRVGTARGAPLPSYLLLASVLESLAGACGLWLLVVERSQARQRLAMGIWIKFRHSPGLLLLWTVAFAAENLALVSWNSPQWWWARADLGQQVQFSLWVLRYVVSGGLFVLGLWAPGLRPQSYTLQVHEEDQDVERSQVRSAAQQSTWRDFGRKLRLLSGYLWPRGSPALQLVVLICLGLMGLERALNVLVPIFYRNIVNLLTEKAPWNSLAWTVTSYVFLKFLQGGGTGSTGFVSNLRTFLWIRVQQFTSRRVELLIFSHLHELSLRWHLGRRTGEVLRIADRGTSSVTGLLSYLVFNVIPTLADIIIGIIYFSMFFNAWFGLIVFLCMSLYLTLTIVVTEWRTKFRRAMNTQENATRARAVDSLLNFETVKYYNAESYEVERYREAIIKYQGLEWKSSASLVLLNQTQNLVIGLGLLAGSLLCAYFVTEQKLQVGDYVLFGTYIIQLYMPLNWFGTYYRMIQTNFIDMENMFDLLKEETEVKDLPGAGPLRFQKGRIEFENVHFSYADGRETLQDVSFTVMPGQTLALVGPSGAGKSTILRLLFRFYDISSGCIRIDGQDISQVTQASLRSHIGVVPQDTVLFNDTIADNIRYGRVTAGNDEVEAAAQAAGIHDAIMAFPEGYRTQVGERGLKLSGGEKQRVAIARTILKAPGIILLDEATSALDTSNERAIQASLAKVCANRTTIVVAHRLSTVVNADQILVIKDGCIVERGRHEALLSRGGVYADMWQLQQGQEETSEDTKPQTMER
# AP-2 complex subunit beta (Homo sapiens), sequence (P63010 whole entry, looked up, the tested form may be a part, one chain of several): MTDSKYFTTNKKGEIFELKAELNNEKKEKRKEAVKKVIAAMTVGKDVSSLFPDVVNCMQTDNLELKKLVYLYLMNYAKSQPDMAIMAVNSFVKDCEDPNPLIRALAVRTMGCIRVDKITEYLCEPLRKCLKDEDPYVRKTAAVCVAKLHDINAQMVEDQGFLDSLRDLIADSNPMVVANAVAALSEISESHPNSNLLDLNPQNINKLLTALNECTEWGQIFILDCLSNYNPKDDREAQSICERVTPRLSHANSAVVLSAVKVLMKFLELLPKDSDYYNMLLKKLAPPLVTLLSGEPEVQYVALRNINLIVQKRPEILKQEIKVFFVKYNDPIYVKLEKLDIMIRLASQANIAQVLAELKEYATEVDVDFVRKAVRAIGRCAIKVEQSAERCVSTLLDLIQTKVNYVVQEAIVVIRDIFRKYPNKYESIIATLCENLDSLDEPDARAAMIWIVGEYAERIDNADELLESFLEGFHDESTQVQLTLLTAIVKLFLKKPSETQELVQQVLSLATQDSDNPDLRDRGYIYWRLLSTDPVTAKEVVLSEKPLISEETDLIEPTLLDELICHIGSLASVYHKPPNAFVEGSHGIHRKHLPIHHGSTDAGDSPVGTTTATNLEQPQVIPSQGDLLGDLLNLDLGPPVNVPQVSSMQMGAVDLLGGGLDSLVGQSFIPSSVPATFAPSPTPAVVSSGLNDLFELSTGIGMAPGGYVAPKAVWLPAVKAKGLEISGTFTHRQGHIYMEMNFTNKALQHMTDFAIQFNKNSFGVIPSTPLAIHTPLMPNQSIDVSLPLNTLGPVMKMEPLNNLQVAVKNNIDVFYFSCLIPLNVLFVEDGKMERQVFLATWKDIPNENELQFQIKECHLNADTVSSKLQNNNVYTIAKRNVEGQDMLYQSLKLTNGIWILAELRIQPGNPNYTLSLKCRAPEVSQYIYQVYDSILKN
# Integrin beta-1 (Homo sapiens) + Integrin alpha-4 (Homo sapiens), sequence (P05556 whole entry, looked up): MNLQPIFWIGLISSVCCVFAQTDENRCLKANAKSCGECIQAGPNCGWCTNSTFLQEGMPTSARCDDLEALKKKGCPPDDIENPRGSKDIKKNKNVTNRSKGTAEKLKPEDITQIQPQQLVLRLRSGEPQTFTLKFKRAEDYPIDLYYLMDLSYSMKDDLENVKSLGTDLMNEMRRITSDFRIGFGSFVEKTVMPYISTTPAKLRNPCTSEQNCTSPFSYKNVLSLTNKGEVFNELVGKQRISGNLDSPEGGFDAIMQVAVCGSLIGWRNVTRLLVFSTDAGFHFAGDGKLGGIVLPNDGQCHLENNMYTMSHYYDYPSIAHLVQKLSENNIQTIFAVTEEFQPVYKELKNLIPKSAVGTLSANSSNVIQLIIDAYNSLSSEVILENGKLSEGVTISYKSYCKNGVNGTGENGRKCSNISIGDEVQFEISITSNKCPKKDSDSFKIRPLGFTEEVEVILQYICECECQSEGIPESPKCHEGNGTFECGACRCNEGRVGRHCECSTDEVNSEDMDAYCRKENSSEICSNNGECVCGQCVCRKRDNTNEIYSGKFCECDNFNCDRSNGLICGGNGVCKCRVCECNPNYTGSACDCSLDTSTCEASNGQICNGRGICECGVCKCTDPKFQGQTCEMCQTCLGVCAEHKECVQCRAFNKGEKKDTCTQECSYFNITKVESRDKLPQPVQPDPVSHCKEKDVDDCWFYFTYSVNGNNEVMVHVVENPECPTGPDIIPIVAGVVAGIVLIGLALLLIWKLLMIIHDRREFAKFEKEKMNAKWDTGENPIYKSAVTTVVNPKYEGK
# Integrin beta-1 (Homo sapiens) + Integrin alpha-4 (Homo sapiens), sequence (P13612 whole entry, looked up): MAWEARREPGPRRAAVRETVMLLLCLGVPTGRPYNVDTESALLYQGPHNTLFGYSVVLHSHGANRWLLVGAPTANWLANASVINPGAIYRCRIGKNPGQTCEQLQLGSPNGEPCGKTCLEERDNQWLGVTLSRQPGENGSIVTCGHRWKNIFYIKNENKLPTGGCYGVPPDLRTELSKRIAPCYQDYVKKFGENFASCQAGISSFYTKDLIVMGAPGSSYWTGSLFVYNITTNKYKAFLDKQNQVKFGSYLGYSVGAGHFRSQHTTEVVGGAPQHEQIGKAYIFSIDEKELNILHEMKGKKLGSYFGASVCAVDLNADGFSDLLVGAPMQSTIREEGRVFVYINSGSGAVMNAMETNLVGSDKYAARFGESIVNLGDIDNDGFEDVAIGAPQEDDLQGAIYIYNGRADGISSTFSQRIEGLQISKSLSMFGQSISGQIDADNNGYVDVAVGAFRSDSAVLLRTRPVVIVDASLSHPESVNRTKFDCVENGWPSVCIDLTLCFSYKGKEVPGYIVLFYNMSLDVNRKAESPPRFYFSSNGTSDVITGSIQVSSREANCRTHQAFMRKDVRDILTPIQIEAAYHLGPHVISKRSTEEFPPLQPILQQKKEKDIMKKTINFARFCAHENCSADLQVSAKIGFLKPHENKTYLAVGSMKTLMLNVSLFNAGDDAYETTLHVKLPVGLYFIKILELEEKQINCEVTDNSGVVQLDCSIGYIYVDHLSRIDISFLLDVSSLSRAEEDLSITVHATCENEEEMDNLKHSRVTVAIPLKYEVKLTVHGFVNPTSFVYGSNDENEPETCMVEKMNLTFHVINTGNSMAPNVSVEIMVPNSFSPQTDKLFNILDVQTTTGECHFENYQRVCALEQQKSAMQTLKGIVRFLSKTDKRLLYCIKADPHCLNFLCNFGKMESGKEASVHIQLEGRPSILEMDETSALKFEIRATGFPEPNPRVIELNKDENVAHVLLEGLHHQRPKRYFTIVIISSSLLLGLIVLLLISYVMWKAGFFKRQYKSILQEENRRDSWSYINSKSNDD
Structure (SMILES),percent of DMSO control GFP [1],GFP response vs DMSO [2],percent response of DMSO control [3],GFP response vs DMSO [4],"GFP response, % of DMSO [5]",double positive events [6],vesicle binding response [6],inhibition [7],superoxide response (% of plate) [8],aptamer binding inhibition [9],response [10],inhibition [11],response [12],binding (% of control) [13],efflux inhibition (fraction of control) [14],inhibition [15],differentiation response [16]
O=C(/C=C/c1ccc2c(c1)OCO2)NCc1ccc(F)cc1,101% (inactive),106% (inactive),95.4% (inactive),108% (inactive),99.7% (inactive),60.1%,130% (inactive),-3.57% (inactive),108% (inactive),2% (inactive),-3.87% (inactive),55.2% (active),-3% (inactive),98.4% (inactive),0.08 (inactive),2% (inactive),15.9% (inactive)
C(=C\c1ccc2ccccc2n1)/c1ccccc1,102% (inactive),96.3% (inactive),98.6% (inactive),97.4% (inactive),93.2% (inactive),63.3%,306% (inactive),-27.7% (inactive),94.9% (inactive),3% (inactive),5.82% (inactive),-3.54% (inactive),0.75% (inactive),105% (inactive),-0.31 (inactive),114% (active),-8.8% (inactive)
COc1ccc2cc(C(=O)Nc3ccc(S(N)(=O)=O)cc3)sc(=O)c2c1OC,93.7% (inactive),110% (inactive),114% (inactive),79.8% (inactive),98.9% (inactive),57.9%,258% (inactive),3.55% (inactive),101% (inactive),-4% (inactive),19.2% (inactive),-1.93% (inactive),0.97% (inactive),97.8% (inactive),0.19 (inactive),7% (inactive),-9.01% (inactive)
O=C(Nc1cccc(Oc2c(F)c(F)c(F)c(F)c2F)c1)N1C[C@@H]2C[C@@H](C1)c1cccc(=O)n1C2,100% (inactive),101% (inactive),101% (inactive),98% (inactive),101% (inactive),63.7%,215% (inactive),15.1% (inactive),104% (inactive),2% (inactive),-14.9% (inactive),-6.11% (inactive),0.72% (inactive),88% (inactive),-0.35 (inactive),-6% (inactive),7.09% (inactive)
Cc1ccc2c(c1)c(=O)c1c3n2CCN(C(=O)CCl)C3CC1 (stereo not drawn),96.3% (inactive),102% (inactive),97% (inactive),106% (inactive),111% (inactive),58.2%,198% (inactive),-10.5% (inactive),108% (inactive),18% (inactive),-25.7% (inactive),20.6% (inactive),-19.6% (inactive),96.7% (inactive),0.46 (active),1% (inactive),0.92% (inactive)
Cc1cc(C(=O)Nc2ccccc2C(=O)N2CCCCC2)ccc1[N+](=O)[O-],98.4% (inactive),103% (inactive),86.7% (inactive),114% (inactive),103% (inactive),62.3%,168% (inactive),-7.08% (inactive),124% (inactive),1% (inactive),-23.4% (inactive),19.6% (inactive),-4.47% (inactive),108% (inactive),-0.04 (inactive),8% (inactive),-8.93% (inactive)
CC(C)C12CN3CC(C(C)C)(CN(C1)C3c1ccccc1)C2O (stereo not drawn),98.9% (inactive),101% (inactive),101% (inactive),101% (inactive),109% (inactive),63.9%,110% (inactive),14.2% (inactive),99.3% (inactive),6% (inactive),-12.3% (inactive),8.13% (inactive),-11% (inactive),104% (inactive),-0.09 (inactive),6% (inactive),-0.06% (inactive)
Cc1ccc(CSCC(=O)N2CCCC2)cc1,102% (inactive),98.7% (inactive),101% (inactive),106% (inactive),106% (inactive),63.7%,132% (inactive),20.4% (inactive),95% (inactive),-2% (inactive),7.33% (inactive),-2.44% (inactive),-8.52% (inactive),97.9% (inactive),-0.05 (inactive),0% (inactive),-8.96% (inactive)
O=C(O)CCSCCC(=O)O,99.2% (inactive),107% (inactive),94.2% (inactive),97.3% (inactive),102% (inactive),63.2%,5720% (inactive),8.88% (inactive),107% (inactive),1% (inactive),2.6% (inactive),10% (inactive),1.2% (inactive),94% (inactive),0.05 (inactive),7% (inactive),-9.53% (inactive)
COc1ccc2c(c1OC)C(C1c3c(cc4c(c3OC)OCO4)CCN1C)OC2=O (stereo not drawn),107% (inactive),93% (inactive),121% (inactive),88.7% (inactive),111% (inactive),60.6%,54.2% (inactive),-23.3% (inactive),95.3% (inactive),1% (inactive),-7.53% (inactive),-1.99% (inactive),2.98% (inactive),98.9% (inactive),0.02 (inactive),6% (inactive),-2.69% (inactive)
Cc1cc(NS(=O)(=O)c2ccc(N)cc2)no1,103% (inactive),98.7% (inactive),107% (inactive),102% (inactive),113% (inactive),63.3%,121% (inactive),15% (inactive),99.6% (inactive),-1% (inactive),5.64% (inactive),-2.38% (inactive),-1.68% (inactive),99.2% (inactive),-0.16 (inactive),4% (inactive),-11.9% (inactive)
COC(=O)c1[nH]c(=O)c2ccccc2c1O,101% (inactive),95.2% (inactive),101% (inactive),110% (inactive),100% (inactive),62.3%,159% (inactive),0.94% (inactive),104% (inactive),1% (inactive),-13.2% (inactive),-7.21% (inactive),2.12% (inactive),101% (inactive),0.01 (inactive),109% (active),18.4% (inactive)
COc1ccc(C2C3=C(CC(C)(C)CC3=O)N(C)C3=C2C(=O)CC(C)(C)C3)cc1,101% (inactive),99.6% (inactive),88% (inactive),110% (inactive),118% (inactive),62.6%,173% (inactive),4.84% (inactive),104% (inactive),5% (inactive),-20.5% (inactive),2.92% (inactive),-12.8% (inactive),100% (inactive),-0.09 (inactive),3% (inactive),3.88% (inactive)
CN(C)CCCN1c2ccccc2CCc2ccccc21,99% (inactive),103% (inactive),101% (inactive),90.7% (inactive),95.3% (inactive),65.8%,1060% (inactive),12% (inactive),89.3% (inactive),-2% (inactive),2.45% (inactive),4.55% (inactive),-0.62% (inactive),99.7% (inactive),-0.2 (inactive),3% (inactive),6.11% (inactive)
COc1ccc(-c2cc(=O)oc3cc(OC(C)C(=O)O)ccc23)cc1 (stereo not drawn),107% (inactive),94.7% (inactive),93.8% (inactive),104% (inactive),107% (inactive),63.4%,124% (inactive),11.7% (inactive),115% (inactive),3% (inactive),-24.8% (inactive),6.04% (inactive),1.91% (inactive),108% (inactive),0 (inactive),3% (inactive),19.6% (inactive)
Cc1ccc2occ(C(=O)c3ccco3)c(=O)c2c1,101% (inactive),101% (inactive),89.5% (inactive),85.9% (inactive),86.1% (inactive),60.6%,99.1% (inactive),6.85% (inactive),104% (inactive),2% (inactive),-3.74% (inactive),-6.83% (inactive),0.29% (inactive),99.7% (inactive),-0.31 (inactive),1% (inactive),0% (inactive)
Brc1c(NC2=NCCN2)ccc2nccnc12,95% (inactive),105% (inactive),93.9% (inactive),119% (inactive),103% (inactive),56.2%,191% (inactive),6.4% (inactive),95.4% (inactive),3% (inactive),-8.4% (inactive),10.1% (inactive),0.44% (inactive),102% (inactive),-0.24 (inactive),1% (inactive),-12% (inactive)
O=C(O)c1ccc(-c2ccc(O)c(F)c2)cc1,105% (inactive),105% (inactive),111% (inactive),98% (inactive),102% (inactive),60%,4700% (inactive),-1.49% (inactive),96.3% (inactive),-2% (inactive),-5.66% (inactive),-6.99% (inactive),3.09% (inactive),97.9% (inactive),-0.17 (inactive),-1% (inactive),-6.6% (inactive)
CSCC[C@H](NC(=O)OC(C)(C)C)C(=O)N1CCC(C(=O)N[C@@H](C)C(=O)O)CC1,99.6% (inactive),105% (inactive),102% (inactive),89.4% (inactive),98.8% (inactive),65.4%,154% (inactive),9.71% (inactive),98.8% (inactive),2% (inactive),6.5% (inactive),-16% (inactive),-1.98% (inactive),103% (inactive),-0.22 (inactive),8% (inactive),0.41% (inactive)
